Measurements: PubChem BioAssay AID1851 (National Center for Advancing Translational Sciences (NCATS), 2009)
In all, about 16,000 compounds went through this assay and about 4,000 (25%) were called active. Roughly 26% stayed inconclusive and do not appear here. Calls follow the shape of the dose curve; as a rule, active = well fitted curve in the direction sought with a large enough effect; inconclusive = small, poorly fitted or top-dose-only effect, or effect the other way; inactive = no such curve, though single readings can be large or run the other way. Not all results are given here.

Target: Cytochrome P450 2C9 (Homo sapiens) (UniProt P11712)
Assay: Cytochrome panel assay with activity outcomes
Conditions: recombinant CYP, pro-luciferin dealkylation, luminescence, p450-cyp2c9; series mostly up to 57.1 µM; activity, negative = inhibition: at the top concentration
% is scaled to controls: 0 for no effect and ±100 for the full control effect.

Cytochrome P450 2C9 (Homo sapiens), sequence (P11712 whole entry, looked up): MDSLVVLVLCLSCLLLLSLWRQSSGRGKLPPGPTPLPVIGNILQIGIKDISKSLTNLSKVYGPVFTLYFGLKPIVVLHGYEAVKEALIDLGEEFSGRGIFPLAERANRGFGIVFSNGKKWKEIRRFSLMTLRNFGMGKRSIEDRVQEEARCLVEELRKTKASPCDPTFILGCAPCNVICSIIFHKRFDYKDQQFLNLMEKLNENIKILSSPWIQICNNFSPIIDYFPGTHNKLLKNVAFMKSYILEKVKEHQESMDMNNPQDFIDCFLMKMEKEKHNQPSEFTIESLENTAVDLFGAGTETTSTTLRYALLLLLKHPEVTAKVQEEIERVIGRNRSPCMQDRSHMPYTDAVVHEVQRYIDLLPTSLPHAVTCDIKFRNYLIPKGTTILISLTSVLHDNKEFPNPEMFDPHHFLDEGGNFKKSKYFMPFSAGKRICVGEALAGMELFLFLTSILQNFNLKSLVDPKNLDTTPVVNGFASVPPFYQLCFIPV

Row | Compound | activity, negative = inhibition | AC50
1 | Cc1cccc(-n2nnc3cnn(C)c3c2=O)c1 | -26.3% (inactive) | –
2 | CCN(CCO)C[C@H]1CCC[C@H]2CCCC[C@@H]21 | 1.06% [at 11.4 µM] (inactive) | –
3 | COc1cc2c(cc1OC)[C@H](c1ccccc1)CN(C)CC2 | -23.8% (inactive) | –
4 | COCCNc1nc(-c2ccccc2OC)nc2ccccc12 | 5.14% [at 2.29 µM] (inactive) | –
5 | O=C(c1ccco1)N1CCC2(CCCN(C(c3ccccc3)c3ccccc3)C2)CC1 | – | 12.6 µM (active)
6 | Cc1cccc(C)c1NC(=O)[C@H](C)N | 10.2% [at 25.6 µM] (inactive) | –
7 | Cc1nc(NS(=O)(=O)c2ccccc2C)c2c3c(sc2n1)CCC3 | – | 2.51 µM (active)
8 | Nc1ncnc2c1ncn2C[C@@H](O)C(=O)O | -0.945% [at 11.4 µM] (inactive) | –
9 | COc1ccccc1CNc1ccnc(-c2ccccc2Cl)n1 | -21.6% [at 2.29 µM] (inactive) | –
10 | COCCNc1ncnc2ccc(-c3cccc(NS(C)(=O)=O)c3)cc12 | 16.7% [at 2.29 µM] (inactive) | –
11 | COc1ccc(/C(O)=C2/C(=O)C(=O)N(CCN3CCOCC3)C2c2ccc(C)cc2)cc1 (centres undefined) | 11.8% (inactive) | –
12 | CC(C)C(O)(C#CCN1CCCC1)c1ccccc1 (centres undefined) | -10.7% (inactive) | –
13 | COc1ccc2nc3oc(C(=O)NCc4cccs4)cc3cc2c1 | -10.2% (inactive) | –
14 | O=C(O)CCCCCNC(=O)c1ccccc1Br | -16.4% (inactive) | –
15 | Cc1ccc(OC(=O)c2cccc(C(=O)Oc3ccc(C)cc3)n2)cc1 | -49.8% (inactive) | –
16 | CCCCCCCCCCCCCCCCCCc1ccc(C(=O)/C=C\C(=O)O)cc1 | -7.99% (inactive) | –
17 | CCOC(=O)/C(C#N)=C1/C=CN(C)C=N1 | -14.9% (inactive) | –
18 | O=c1cnc2cnc(Oc3cccc(Cl)c3)nc2n1C1CC1 | – | 6.31 µM (active)
19 | COc1ccc(-c2nc3cnc(N4CCNCC4)nc3n(Cc3cccc(OC)c3)c2=O)cc1 | – | 25.1 µM (active)
20 | Nc1nc2c(ncn2[C@@H]2C=C[C@@H](CO)C2)c(=O)[nH]1 | 3.99% [at 11.4 µM] (inactive) | –
21 | COC(=O)c1cc(Br)c(=O)n(CCc2ccc(O)cc2)c1 | – | 12.6 µM (active)
22 | COc1ccccc1NC(=O)CN1CCN(c2ccccc2F)CC1 | – | 5.01 µM (active)
23 | CCN(CC(=O)O)CC(=O)O | 8.87% [at 11.4 µM] (inactive) | –
24 | CN(C)C(=O)c1ccc(-c2nccc(NCc3cccnc3)n2)cc1 | 5.1% [at 2.29 µM] (inactive) | –

Row | Compound | activity, negative = inhibition | AC50
25 | Cn1cnc2c(NCc3ccccc3)nc(NCCO)nc21 | 22.9% (inactive) | –
26 | CC(=O)c1ccc(-n2c(CCC(=O)O)ccc2-c2cccs2)cc1 | – | 14.1 µM (active)
27 | O=C(COc1cccc2ccccc12)N1c2ccccc2CCc2ccccc21 | – | 2.82 µM (active)
28 | Cc1ccc(S(=O)(=O)Nc2nc3ccccc3nc2N2CCc3ccccc3C2)cc1 | – | 0.251 µM (active)
29 | COc1cccc(N(C(=O)Cn2nnc(-c3ccc(C)cc3)n2)C(C(=O)NC(C)(C)C)c2c[nH]c3ccccc23)c1 (centres undefined) | – | 5.01 µM (active)
30 | CCNc1ncc2nc(-c3ccc(Cl)cc3)c(=O)n(C[C@H]3CCCO3)c2n1 | -1.79% (inactive) | –
31 | CCn1c(SCc2cccc(C)c2)nnc1-c1ccc(C)cc1 | -21.7% (inactive) | –
32 | O=C(O)c1ccc(NS(=O)(=O)Cc2ccccc2)cc1 | -7.98% [at 11.4 µM] (inactive) | –
33 | CN(C)Cc1ccccc1-c1nc(N2CCOCC2)c2ccccc2n1 | 5.66% [at 2.29 µM] (inactive) | –
34 | CCOC(=O)CC1NC(=O)c2ccccc21 (centres undefined) | -12.7% (inactive) | –
35 | COC(=O)c1cc(OC)c(OC)cc1NC(=S)N1CCN(C)CC1 | 22.1% (inactive) | –
36 | COc1ccc(CNc2cc(-c3ccccc3CN(C)C)ncn2)c(OC)c1 | 4.22% [at 2.29 µM] (inactive) | –
37 | O=C(c1ccco1)N1CCC2(CC1)CN(Cc1cc(C(F)(F)F)cc(C(F)(F)F)c1)C2 | -15.8% (inactive) | –
38 | COc1ccc(-c2nc3cnc(N(C)C)nc3n(Cc3cccs3)c2=O)cc1 | – | inactive
39 | C[C@@H](N=C(N)N)C(=O)O | 11.8% [at 11.4 µM] (inactive) | –
40 | COc1ccc(O[C@H]2C=C[C@@H](c3ccccc3)O[C@H]2CO/N=C2/c3cc(OC)ccc3O[C@@H](c3cccc(OC)c3)[C@H]2O)cc1 | – | 3.16 µM (active)
41 | O=C1Oc2ccccc2C(=O)/C1=C\N1C(=O)N/C(=C\c2ccccc2O)C1=O | – | 1 µM (active)
42 | C=C(C)[C@@H]1CC=C(C(=O)O)CC1 | 3.86% (inactive) | –
43 | O=C(Cc1ccccc1)NCCSCc1ccc(Cl)cc1 | – | 3.98 µM (active)
44 | CCOC(=O)c1cccc(NC(=O)COc2ccc([N+](=O)[O-])cc2)c1 | – | 14.1 µM (active)
45 | Cn1c(N)nc2c(nc(OCc3ccccc3)n2[C@@H]2O[C@H](CO)[C@@H](O)[C@@H]2O)c1=O | 1.04% [at 11.4 µM] (inactive) | –
46 | O=c1nc2ccccc2c2n1C[C@H](CN1CCN(c3ccccc3)CC1)N2 | 12.7% (inactive) | –
47 | COc1ccc(Oc2ncc3nc(CCc4ccccc4)c(=O)n(C)c3n2)cc1 | – | 10 µM (active)
48 | O=c1cc(CN2CCN(c3ccc(F)cc3)CC2)c2cc3c(cc2o1)CCCC3 | -15.2% (inactive) | –

Row | Compound | activity, negative = inhibition | AC50
49 | Clc1ccc2[nH]cc(-c3nnnn3-c3ccccc3)c2c1 | – | 5.01 µM (active)
50 | CCCCC1(C)Nc2ccccc2-c2nc3ccccc3n21 (centres undefined) | – | 12.6 µM (active)
51 | COc1ncc2nc(C)c(=O)n(C3CC3)c2n1 | 9.09% (inactive) | –
52 | O=C1CC(N2CCOCC2)C(=O)N1c1cccc(Cl)c1 (centres undefined) | -23.5% (inactive) | –
53 | O=c1c(-c2cccc(F)c2)nc2cncnc2n1Cc1ccccc1Cl | – | 7.94 µM (active)
54 | CC(C)Oc1ccc(CNC(=O)CC(c2ccccc2)c2cc(Cl)ccc2O)cc1 (centres undefined) | – | 2.24 µM (active)
55 | Cc1cnc(CNc2nc(-c3ccc(N(C)C)cc3)nc3ccccc23)cn1 | -14.7% [at 2.29 µM] (inactive) | –
56 | N#C[C@@H](N=Nc1ccccc1C(=O)O)C(N)=O | -3.32% [at 11.4 µM] (inactive) | –
57 | COc1ccccc1CNc1ncncc1-c1ccccc1Cl | -27.8% [at 2.29 µM] (inactive) | –
58 | CCN1CCN(C(=O)C2c3cc(OC)c(OC)cc3C(=O)N3CCc4ccccc4C23)CC1 (centres undefined) | 1.31% (inactive) | –
59 | CCOC(=O)c1[nH]c2ccc(OC)cc2c1NC(=O)c1ccc2c(c1)OCO2 | – | 14.1 µM (active)
60 | CN(C)c1ncc2nc(CCc3ccccc3)c(=O)n(C3CC3)c2n1 | – | 12.6 µM (active)
61 | CN1CC[C@@]2(CCCN(C(=O)c3cc(C(F)(F)F)cc(C(F)(F)F)c3)C2)C1 | 4.45% (inactive) | –
62 | COc1ccc(NC(=O)C2CC(=O)NC3=C2C(=O)CC(C)(C)C3)cc1 (centres undefined) | -7.67% (inactive) | –
63 | Cc1c(C(=O)NN2CCOCC2)nn(-c2ccc(Cl)cc2Cl)c1-c1ccc(I)cc1 | – | 6.31 µM (active)
64 | Nc1nc(N)nc(CCCc2nc(N)nc(N)n2)n1 | 9.16% [at 11.4 µM] (inactive) | –
65 | Cc1ncc(COP(=O)(O)O)c(C)c1O | 5.34% [at 11.4 µM] (inactive) | –
66 | COc1ccc(O[C@H]2C=C[C@@H](c3ccccc3)O[C@H]2CO/N=C(/C)CCC(=O)OC[C@@H]2O[C@H](C#Cc3ccccc3)C=C[C@@H]2Oc2ccc(C)cc2)cc1 | -16.6% [at 11.4 µM] (inactive) | –
67 | COc1cc(CNCc2cccs2)ccc1OCC(=O)NC(C)(C)C | -12.4% (inactive) | –
68 | COc1ccc([N+](=O)[O-])cc1NC(=S)NC(NC(=O)Cc1ccc(OC)c(OC)c1)C(Cl)(Cl)Cl (centres undefined) | – | 1.26 µM (active)
69 | COc1ccccc1CCn1c(=O)c(-c2ccc(F)cc2)nc2cncnc21 | – | 3.98 µM (active)
70 | CCCc1c(OCCCOc2ccc(OCC(=O)O)cc2)ccc(CC=O)c1O | 1.35% (inactive) | –
71 | CN1CCCC2(CCN(C(=O)c3cnccn3)CC2)C1 | 15.7% (inactive) | –
72 | S=C1SCN(C2CCCCCCCCCCC2)CN1C1CCCCCCCCCCC1 | -14.2% [at 11.4 µM] (inactive) | –

Row | Compound | activity, negative = inhibition | AC50
73 | O=C(O)[C@@H](Cc1c[nH]c2ccccc12)C(=O)NO | -10.3% [at 11.4 µM] (inactive) | –
74 | O=C(Cc1ccccc1[N+](=O)[O-])NCCSCc1c(F)cccc1Cl | 31.4% (inactive) | –
75 | CN(C)C[C@H]1CCC[C@@H](CN(C)C)C1=O | 1.9% [at 11.4 µM] (inactive) | –
76 | CCOC(=O)CSC1=NC(=O)/C(=C\c2ccc(Cl)cc2)S1 | – | 1.26 µM (active)
77 | N[C@H](CCC(=O)NCS(=O)(=O)O)C(=O)O | -16.3% (inactive) | –
78 | CC(C)=C[C@H]1[C@@H](COC(=O)c2ccccc2Cl)C1(C)C | -5.63% [at 11.4 µM] (inactive) | –
79 | C=CCCCCCCCCC(=O)Nc1c[nH]c(=O)[nH]c1=O | – | inactive
80 | CCCC[C@@H]1C[C@H]1C(NC(=O)c1cccnc1)c1ccc(-c2ccccc2)cc1 (some centres undefined) | – | 5.01 µM (active)
81 | Cc1cc(C)c(NC(=O)C2CCCN2C)c(C)c1 (centres undefined) | 1.9% (inactive) | –
82 | Cc1cnc(CNc2ncncc2-c2ccccc2C#N)cn1 | -5.28% [at 2.29 µM] (inactive) | –
83 | CSc1nsc(/C=C/Nc2ccc(Cl)cc2)c1C#N | – | 2.24 µM (active)
84 | N/C(CC/C(N)=N/O)=N\O | -8.92% [at 11.4 µM] (inactive) | –
85 | CN(C)C(=O)c1ccc(-c2nccc(Nc3ccc(F)cc3)n2)cc1 | -2.83% [at 2.29 µM] (inactive) | –
86 | O=C(c1ccco1)N1CCC[C@@]2(CCN(c3ccccc3)C2)C1 | -10.5% (inactive) | –
87 | CCOC(=O)c1c(C)[nH]c2ccc3c(c12)CN1CCc2cc(OC)ccc2[C@@H]1O3 | 8.04% (inactive) | –
88 | CCCCN(CC)Cc1ccc(CNC(=O)Nc2ccc(OC)cc2OC)o1 | -24.1% (inactive) | –
89 | C[C@@H]1O[C@@H](O)[C@@H](O)[C@H](O)[C@H]1O | 0.774% [at 11.4 µM] (inactive) | –
90 | CN(C)c1ncc2nc(-c3ccc(F)cc3)c(=O)n(C)c2n1 | -0.0101% (inactive) | –
91 | O=C(CSCc1ccccc1Cl)NN1C(=O)c2ccccc2C1=O | – | 3.98 µM (active)
92 | CC1(C)Cc2c(C#N)c(SCc3ccccc3)nc(N3CCOCC3)c2CO1 | – | 0.708 µM (active)
93 | COc1cccc(OC)c1C(=O)Nc1cc(C)on1 | -22% (inactive) | –
94 | Cc1cc(Nc2ccc(Cl)cc2)nc(N)n1 | 1.54% (inactive) | –
